Screening results deposited in PubChem BioAssay by Center for Chemical Genomics, University of Michigan.
Dicer processing – blocks human Dicer maturation of pre-miR-21; Q9UPY3; cat-ELCCA pre-miR-21 Dicer processing, chemiluminescence; hits give high values; z-score at 25 µM; 47,000 compounds, 6% hits; AID 1347074; in the data active = z-score above about 3, passing the limit was not always enough;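 note: plate controls were vehicle for no effect and no enzyme for full effect; higher signal means more uncleaved substrate so more Dicer inhibition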
Active calls of the source: *. Many of the other results were omitted from the sample, so hits are more common in it than they were.

Results for COc1cc2c(cc1OC)C1=C(C#N)CN(c3ccc(C)c(C)c3)CN1CC2 ?
Dicer processing: 4.51*

What do the screens show for `O=S(=O)(CCSc1ncn[nH]1)c1nc2ccccc2s1`?
Dicer processing: 4.63

What do the screens show for `CCc1ccc2oc(-c3cc(N)ccc3Cl)nc2c1`?
Dicer processing: 4.5*

Results for O=[N+]([O-])c1ccsc1Sc1ccc(C(F)(F)F)cn1 ?
Dicer processing: -0.18

How did COc1cccc(Nc2cc(C)nc3ncnn23)c1 do in these assays?
Dicer processing: 7.38

Results for Cn1ccnc1SCC(=O)c1ccc(Cl)cc1 ?
Dicer processing: 0.03

What do the screens show for `Cc1ccc(S(=O)(=O)N2CCN(Cc3cc(C(C)C)ccc3O)CC2)cc1`?
Dicer processing: 0.25

What do the screens show for `Clc1ccccc1N/N=C/Cc1nnnn1-c1ccccc1`?
Dicer processing: 0.48

What do the screens show for `CCCC12CN3CC(CCC)(CN(C1)C3c1ccc([N+](=O)[O-])o1)C2=O` (stereo not given)?
Dicer processing: -1.48

How did CSc1nc(-c2ccco2)nn1C(C)=O do in these assays?
Dicer processing: -4.48

What do the screens show for `CC(=O)CC1(O)C(=O)Nc2ccc(F)cc21` (stereo not given)?
Dicer processing: 0.82

What do the screens show for `O=C(NCc1cccnc1)c1nn2c(C(F)(F)F)cc(-c3ccc(F)cc3)nc2c1Cl`?
Dicer processing: 3.08*

How did O=C(Nc1ccccc1[N+](=O)[O-])c1ccccc1 do in these assays?
Dicer processing: -0.41

Results for O=C(OCCSc1sccc1[N+](=O)[O-])c1ccc(Cl)cc1 ?
Dicer processing: -0.74

What do the screens show for `COc1cc(CN2CCN(Cc3ccc(Br)cc3)CC2)cc(OC)c1`?
Dicer processing: 0.22

Results for COc1ccccc1C1Nc2c(C)cccc2-c2cc(C)nn21 (stereo not given) ?
Dicer processing: 3.9*

What do the screens show for `Cc1onc(-c2ccccc2)c1C(=O)NC1CCCCC1NC(=O)c1c(-c2ccccc2)noc1C` (stereo not given)?
Dicer processing: -0.3

What do the screens show for `CCOc1ccc2nc(NC3=NCN(CCCN4CCOCC4)CN3)nc(C)c2c1`?
Dicer processing: 3.75*

What do the screens show for `O=c1[nH]c2sc(-c3ccccc3)cc2c(=O)n1-c1ccccc1`?
Dicer processing: 2.09

What do the screens show for `O=C(COC(=O)c1ccc(F)c(Cl)c1)c1ccc(Cl)cc1`?
Dicer processing: 0.91

Results for NC(=O)N/N=C/c1ccc(-c2ccc(C(F)(F)F)cc2[N+](=O)[O-])o1 ?
Dicer processing: 1.28

How did CC(C)(C)NC(=O)c1nn2c(c1Cl)NC(c1ccco1)CC2C(F)(F)F (stereo not given) do in these assays?
Dicer processing: 3.18*

What do the screens show for `O=C(CN1CCCCC1)N1N=C2c3ccccc3CCC2C1c1ccc(F)cc1` (stereo not given)?
Dicer processing: -1.25

Results for CN(C)S(=O)(=O)N(CC(=O)N1CCc2ccccc2C1)c1ccccc1 ?
Dicer processing: 0.99

Results for COc1cc(/C=N/N=C2/NC(=O)CS2)cc(OC)c1 ?
Dicer processing: 0.79

Results for C=CCN1C(=O)C(O)(CC(=O)c2cc(C)ccc2C)c2ccccc21 (stereo not given) ?
Dicer processing: 9.37*

Results for Nc1n[nH]c(-c2ccccc2)c1Br ?
Dicer processing: -7.83

Results for O=C(c1ccc(Cl)cc1)N1CCS(=NS(=O)(=O)c2ccc(Cl)cc2)CC1 ?
Dicer processing: 0.6

What do the screens show for `Cc1nc(N2CCCC2)ncc1S(=O)(=O)c1ccc(Cl)cc1`?
Dicer processing: 10.7

Results for O=S(=O)(c1ccc(Cl)c(Cl)c1)c1ccccc1-c1ccccc1 ?
Dicer processing: -0.77

How did COc1ccc(-c2nc3cc(N)ccc3o2)cc1OC do in these assays?
Dicer processing: 2.5

What do the screens show for `OCCn1c(-c2ccc(Br)cc2)cn2c3ccccc3nc12`?
Dicer processing: -0.4

What do the screens show for `CCc1cccc(CC)c1NC(=S)NN`?
Dicer processing: 3.07*

Results for O=C(O)COCC(=O)Nc1ccccn1 ?
Dicer processing: 0.85

What do the screens show for `Nc1c(C(=O)c2ccc(Oc3ccccc3)cc2)oc2ccccc12`?
Dicer processing: 3.77*

What do the screens show for `COc1ccc2cc(CCC(C)=O)ccc2c1`?
Dicer processing: 6.98

What do the screens show for `O=C(O)C12CCC(C(=O)O)(CC1=O)C(=O)C2`?
Dicer processing: -0.91

How did Cc1cccc2[nH]c(SCc3ccccc3F)nc12 do in these assays?
Dicer processing: 0.69
